Screening data as filed in PubChem BioAssay.
Methyltransferases = Primary Screen for Target Class Profiling of Small Molecule Inhibitors of Methyltransferases. calls only at 40 µM. hit rate 3.9% among 25,000. purified enzyme, MTase-Glo SAH luminescence; stronger effect = lower value; call rule not given here
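Each enzyme was reacted with SAM and its substrate, with compounds tested once at 40 uM; SAH formed was read by MTase-Glo luminescence.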
MTase-Glo counter = inhibits MTase-Glo coupling enzymes without methyltransferase. Potency, µM (top dose mostly 57.3 µM), most hits filed as inhibitors. shares compounds with Methyltransferases. MTase-Glo coupled enzymes, SAH conversion luminescence, no MTase. hit rate 6% among 180; active means well fitted inhibition curve with a large enough effect; inconclusive means small, poorly fitted or top-dose-only effect
Calls only; - = inactive; ? = inconclusive; + = active, no number. The full list was thinned out, with hits kept by preference.

SMILES	Methyltransferases	others
CC1(C)CC[C@]2(C(=O)O[C@@H]3O[C@H](CO)[C@@H](O)[C@H](O)[C@H]3O)CC[C@]3(C)C(=CCC4[C@@]5(C)C[C@@H](O)[C@H](O)[C@@](C)(CO)C5CC[C@]43C)C2[C@@H]1O (stereo partly drawn)	+
COc1ccc2nc([C@H]3CCN(Cc4cccnc4)C3)[nH]c2c1	-
CC(C)C(=O)OC[C@H]1O[C@H](O[C@H]2O[C@H](CO)[C@@H](O)[C@H](O)[C@H]2O)[C@H](O)[C@@H](O)[C@@H]1O	-
Cc1ccc(CN2CC[C@H](c3nc4ccc(C)cc4[nH]3)C2)cc1	-
O=C(NCc1ccc(OC(F)(F)F)cc1)C1c2ccccc2C(=O)N1C1CCOCC1 (stereo not drawn)	-
CCN(CCCNC(=O)CCc1nnc2n(Cc3ccc(C)cc3)c(=O)c3ccccc3n12)c1cccc(C)c1	-
COc1ccc(-c2cc(C[C@@H]3CC[C@H](O)[C@@H](CNC4CCN(C(C)=O)CC4)O3)no2)cc1	-
CN(CCc1ccccn1)[C@H]1[C@@H]2OC[C@@H](O2)[C@@H](NCc2ccc(-c3ccccc3)cc2)[C@@H]1O	-
CC(C)CCNC(=O)C1(C)Cn2c(cc3ccccc32)C(=O)N1Cc1cccc(Br)c1 (stereo not drawn)	-
O=C(c1ccc(C2CCCNC2)cc1)N1CCN(c2ccncc2)CC1 (stereo not drawn)	+	MTase-Glo counter=-
O=C(/C=C/c1ccc(O)c(O)c1)OCc1ccccc1O[C@@H]1O[C@H](CO)[C@@H](O)[C@H](O)[C@H]1O	-
C=C1C(=O)OC2/C=C(\C)CC/C=C(\C=O)C(OC)C(OC(=O)C(C)CC)C12 (stereo not drawn)	+
COc1cc2c(=O)[nH]c3c(C(=O)NCc4ccc5c(c4)OCO5)sc(=S)n3c2cc1OC	-
C/C=C/c1ccc(O[C@@H]2O[C@H](CO)[C@@H](O)[C@H](O)[C@H]2O)c(OC)c1	-
c1cn2cc(-c3ccc4cn[nH]c4c3)nc(Nc3ccc(N4CCOCC4)cc3)c2n1	+
C[C@@H]1CC[C@]2(C(=O)O[C@@H]3O[C@H](CO)[C@@H](O)[C@H](O)[C@H]3O)CC[C@]3(C)C(=CCC4[C@@]5(C)C[C@@H](O)[C@H](O)C(C)(C)C5CC[C@]43C)C2[C@]1(C)O (stereo partly drawn)	-
CC(C)NC(=O)c1ccccc1OCC1CCCN(Cc2cn(C)c3ccccc23)C1 (stereo not drawn)	+	MTase-Glo counter=-
COCc1nc2nc(-c3ccccc3)c(-c3ccc(O)c(F)c3)cc2n1C	+	MTase-Glo counter=-
Cc1ccc(NC(=O)N2CCn3c(C)ccc3C2C(C)C)cc1F (stereo not drawn)	-
CN1CCN2c3ccccc3Cc3ccccc3C2C1 (stereo not drawn)	-
CCCCNC(=O)c1cccc(-c2cc(N3CCN(C)CC3)nc(N)n2)c1	+	MTase-Glo counter=-
Cc1nc(N=Nc2ccc(S(=O)(=O)O)cc2S(=O)(=O)O)c(COP(=O)(O)O)c(C=O)c1O	-
CC(C)c1nc(-c2ccc(NC(=O)Nc3cccc(C(F)(F)F)c3)c3ccccc23)c2c(N)nccn12	+
COc1ccc(Cn2c(=O)c3ccccc3n3c(-c4ccc(C)cc4)nnc23)cc1	-
CC(=O)O[C@@H]1[C@H](O[C@@H]2O[C@@H](CO)[C@H](O)[C@H]2O)[C@@H](O[C@@H]2O[C@@H](C)[C@H](O[C@@H]3OC[C@@H](O)[C@H](O)[C@H]3O)[C@@H](O)[C@H]2O)[C@H](OC(=O)[C@]23CCC(C)(C)C[C@H]2C2=CCC4[C@@]5(C)CC[C@H](O[C@@H]6O[C@H](C(=O)O)[C@@H](O)[C@H](O)[C@H]6O[C@@H]6O[C@H](CO)[C@H](O)[C@H](O)[C@H]6O)[C@@](C)(C=O)C5CC[C@@]4(C)[C@]2(C)C[C@H]3O)O[C@@H]1C (stereo partly drawn)	-
SMILES	Methyltransferases	others
C=CC(C)(C)O[C@@H]1O[C@H](CO[C@@H]2OC[C@](O)(CO)[C@H]2O)[C@@H](O)[C@H](O)[C@H]1O	-
COc1ccc(CN2C(=O)c3nc4ccccc4n3CC2(C)C(=O)NC2CCCC2)cc1 (stereo not drawn)	-
Cn1c(=O)n(C)c2cc(S(=O)(=O)NCCN3CCOCC3)ccc21	-
COc1cccc([S+](=O)([O-])N2CC(N3CCc4ccccc43)C2)c1	-
O=C1COc2ccc(-c3cccc(O)c3)nc2CN1Cc1ccc(C(F)(F)F)cc1	+	MTase-Glo counter=-
Cn1cc(CN2C[C@H](C(=O)Nc3ccc(F)cc3)C[C@@H]2c2cccc(C(F)(F)F)c2)cn1	-
O=C(CCC[C@@H]1[C@H]2CCCN3CCC[C@@H](CN1Cc1ccccc1)[C@@H]23)Nc1cccnc1	+	MTase-Glo counter=-
O=C(CCc1nnc2n(Cc3ccc(F)cc3)c(=O)c3ccccc3n12)N1CCN(c2ccccc2F)CC1	-
O=S(=O)(c1ccccc1Cl)N1CCC(c2noc(COCc3ccccc3)n2)CC1	-
O=C(NCCN1CCN(c2cccc3ccc(O)cc23)CC1)c1ccc(F)cc1	-
O=C(CCC(=O)n1ncc2ccc(Cl)cc21)N1CCN(c2ccccc2)CC1	-
CC(C)Cn1c(=O)c2ccccc2n2c(CCC(=O)NCCC3=CCCCC3)nnc12	-
COC[C@H]1CCCN1c1nc(CCN)nc2sc(C)c(C)c12	-
COc1ccc(NC(=O)Cn2c(=O)oc3cc(S(=O)(=O)N4CCCC4)ccc32)cc1Cl	-
CC1(C(=O)NC2CCCC2)Cn2cnc(C(=O)NCc3cccc(Cl)c3)c2C(=O)N1C1CC1 (stereo not drawn)	-
COc1ccc(OC)c(S(=O)(=O)N2CCc3nc(-c4ccccc4)[nH]c3C2)c1	-
CC(C)Cn1c(=O)c2ccc(C(=O)NC3CCCC3)cc2n2c(=O)n(CC(=O)Nc3ccccc3)nc12	-
COc1cccc(C(=O)NCCN2CCN(c3ccc(Cl)cc3)CC2)c1	-
CN(C)[C@@H]1CN(C(=O)CCc2ccccc2)C[C@H]1CO	-
O=[S+]([O-])(c1cccc(C(F)(F)F)c1)N1CCc2nc(-c3ccccc3)nc(-c3ccc(Cl)cc3)c2C1	-
C[C@@H]1C[C@H](O[C@@H]2O[C@H](CO[C@@H]3OC[C@](O)(CO)[C@H]3O)[C@@H](O)[C@H](O)[C@H]2O)CC(C)(C)[C@H]1/C=C/[C@@H](C)O	-
